# Test results as given in PubChem BioAssay (NCI).
# About 83,000 compounds went through this panel and 20% of them were active in at least one assay; those are over-represented in the sample as a whole.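 Values shown are percent growth following 48 h exposure of cells in 96-well plates to a single concentration of compound; below 10 was considered active.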 A number with no mark means an inactive call. Calls of active or inactive are those of the source.
# Experiments:
# Assay in all cases: NCI-60 one-dose screen, 48 h (100 = growth as untreated, 0 = no growth, -100 = all killed)
# [1] = system: HCT-15 colon
# [2] = system: HT29 colon
# [3] = system: SNB-75 CNS
# [4] = system: SNB-19 CNS
# [5] = system: U251 CNS
# [6] = system: PC-3 prostate
# [7] = system: SK-MEL-5 melanoma
# [8] = system: UACC-62 melanoma
# [9] = system: LOX IMVI melanoma
# [10] = system: SK-MEL-28 melanoma
# [11] = system: SK-MEL-2 melanoma
# [12] = system: EKVX NSCLC
# [13] = system: SN12C renal
# [14] = system: UO-31 renal
# [15] = system: ACHN renal; conditions: 10 µM unless noted
# [16] = system: A498 renal
# [17] = system: CCRF-CEM leukemia; conditions: 10 µM unless noted
# [18] = system: MOLT-4 leukemia
# [19] = system: TK-10 renal; conditions: 10 µM unless noted
# [20] = system: CAKI-1 renal; conditions: 10 µM unless noted
compound,measurement,setting,value
CC(=O)/C=C/c1ccc(N(C)Cc2ccc(C(C)(C)C)cc2)cc1,growth,[1]; 10 µM,87.5%
same,growth,[1]; 100 µM,-36.9% (active)
same,growth,[2]; 10 µM,78.1%
same,growth,[2]; 100 µM,-10.7% (active)
same,growth,[3]; 10 µM,102%
same,growth,[3]; 100 µM,-59.5% (active)
same,growth,[4]; 10 µM,110%
same,growth,[4]; 100 µM,-31.2% (active)
same,growth,[5]; 10 µM,89.8%
same,growth,[5]; 100 µM,-100% (active)
same,growth,[6]; 10 µM,77.6%
same,growth,[6]; 100 µM,-26.1% (active)
same,growth,[7]; 10 µM,74.7%
same,growth,[7]; 100 µM,-100% (active)
same,growth,[8]; 10 µM,78.8%
same,growth,[8]; 100 µM,-57.1% (active)
same,growth,[9]; 10 µM,80.1%
same,growth,[9]; 100 µM,-100% (active)
same,growth,[10]; 10 µM,92.5%
same,growth,[10]; 100 µM,-82.3% (active)
same,growth,[11]; 10 µM,99.7%
same,growth,[11]; 100 µM,-69.2% (active)
same,growth,[12]; 10 µM,106%
same,growth,[12]; 100 µM,-39.2% (active)
same,growth,[13]; 10 µM,90.6%
same,growth,[13]; 100 µM,-81.1% (active)
same,growth,[14]; 10 µM,78.5%
same,growth,[14]; 100 µM,-100% (active)
same,growth,[15],98.4%
same,growth,[16]; 10 µM,87.9%
same,growth,[16]; 100 µM,-95.6% (active)
same,growth,[17],-12.1% [100 µM] (active)
same,growth,[18]; 10 µM,62.2%
same,growth,[18]; 100 µM,-38.9% (active)
N#CC1=C(N)Oc2c(sc3c(Br)cccc23)C1c1ccccn1 (centres undefined),growth,[1]; 10 µM unless noted,28.5%
same,growth,[2]; 10 µM unless noted,10.6%
same,growth,[3]; 10 µM unless noted,61.2%
same,growth,[4]; 10 µM unless noted,48.4%
same,growth,[5]; 10 µM unless noted,36.5%
same,growth,[6]; 10 µM unless noted,40.6%
same,growth,[7]; 10 µM unless noted,40.8%
same,growth,[8]; 10 µM unless noted,18.3%
same,growth,[9]; 10 µM unless noted,38.7%
same,growth,[10]; 10 µM unless noted,65.3%
same,growth,[11]; 10 µM unless noted,2.4% (active)
same,growth,[12]; 10 µM unless noted,53.4%
same,growth,[13]; 10 µM unless noted,43.9%
same,growth,[14]; 10 µM unless noted,46.7%
same,growth,[19],64.6%
same,growth,[15],47.3%
same,growth,[20],87.4%
same,growth,[16]; 10 µM unless noted,37.9%
same,growth,[17],22.1%
same,growth,[18]; 10 µM unless noted,28.9%
C#CCn1cnc2cnc(Nc3cccc(NC(=O)CCl)c3)nc21,growth,[1]; 10 µM unless noted,6.26% [6.25 µM] (active)
same,growth,[2]; 10 µM unless noted,0.208% [6.25 µM] (active)
same,growth,[3]; 10 µM unless noted,-28.7% [6.25 µM] (active)
same,growth,[4]; 10 µM unless noted,11.5% [6.25 µM]
same,growth,[5]; 10 µM unless noted,-49.2% [6.25 µM] (active)
same,growth,[6]; 10 µM unless noted,18.9% [6.25 µM]
same,growth,[7]; 10 µM unless noted,-59.4% [6.25 µM] (active)
same,growth,[8]; 10 µM unless noted,-23.1% [6.25 µM] (active)
same,growth,[9]; 10 µM unless noted,-48.6% [6.25 µM] (active)
same,growth,[10]; 10 µM unless noted,14.5% [6.25 µM]
same,growth,[11]; 10 µM unless noted,-14.1% [6.25 µM] (active)
same,growth,[12]; 10 µM unless noted,69.1% [6.25 µM]
same,growth,[13]; 10 µM unless noted,6.82% [6.25 µM] (active)
same,growth,[14]; 10 µM unless noted,-71.1% [6.25 µM] (active)
same,growth,[19],-5.69% [6.25 µM] (active)
same,growth,[15],-39.9% [6.25 µM] (active)
same,growth,[20],-34.2% [6.25 µM] (active)
same,growth,[16]; 10 µM unless noted,-42.2% [6.25 µM] (active)
same,growth,[17],1.51% [6.25 µM] (active)
same,growth,[18]; 10 µM unless noted,0.772% [6.25 µM] (active)
Cc1cc2nc(C(Cl)Cl)nc(-c3ccc(Cl)cc3)n2n1,growth,[1]; 10 µM unless noted,-20.4% (active)
same,growth,[2]; 10 µM unless noted,2.12% (active)
same,growth,[3]; 10 µM unless noted,-22.7% (active)
same,growth,[4]; 10 µM unless noted,12.6%
same,growth,[5]; 10 µM unless noted,4.15% (active)
same,growth,[6]; 10 µM unless noted,16.1%
same,growth,[7]; 10 µM unless noted,41.2%
same,growth,[8]; 10 µM unless noted,48.5%
same,growth,[9]; 10 µM unless noted,48.4%
same,growth,[10]; 10 µM unless noted,18.5%
same,growth,[11]; 10 µM unless noted,49.2%
same,growth,[12]; 10 µM unless noted,-14% (active)
same,growth,[13]; 10 µM unless noted,36.5%
same,growth,[14]; 10 µM unless noted,-8.79% (active)
same,growth,[19],4.92% (active)
same,growth,[15],-41.7% (active)
same,growth,[20],-38% (active)
same,growth,[16]; 10 µM unless noted,-16.9% (active)
same,growth,[17],29.2%
same,growth,[18]; 10 µM unless noted,21.6%
Cc1cccc(-c2nnc(SCC(=O)Nc3ncc(Cc4ccccc4)s3)n2N2C(=O)CSC2=S)c1,growth,[1]; 10 µM unless noted,78.5%
same,growth,[2]; 10 µM unless noted,81.2%
same,growth,[3]; 10 µM unless noted,-7.46% (active)
same,growth,[4]; 10 µM unless noted,54.1%
same,growth,[5]; 10 µM unless noted,34.6%
same,growth,[6]; 10 µM unless noted,57.3%
same,growth,[7]; 10 µM unless noted,75.9%
same,growth,[8]; 10 µM unless noted,20.1%
same,growth,[9]; 10 µM unless noted,23.5%
same,growth,[10]; 10 µM unless noted,51.3%
same,growth,[11]; 10 µM unless noted,75.6%
same,growth,[12]; 10 µM unless noted,73.4%
same,growth,[13]; 10 µM unless noted,19.1%
same,growth,[14]; 10 µM unless noted,72.3%
same,growth,[19],47.3%
same,growth,[15],43.8%
same,growth,[20],23.3%
same,growth,[16]; 10 µM unless noted,64.8%
same,growth,[17],76.5%
same,growth,[18]; 10 µM unless noted,87.5%
Cn1cc(C2=C(c3cccc4ccccc34)C(=O)NC2=O)c2cc(Br)ccc21,growth,[1]; 10 µM unless noted,91.3%
same,growth,[2]; 10 µM unless noted,90.5%
same,growth,[3]; 10 µM unless noted,37.9%
same,growth,[4]; 10 µM unless noted,108%
same,growth,[5]; 10 µM unless noted,91.7%
same,growth,[6]; 10 µM unless noted,97.3%
same,growth,[7]; 10 µM unless noted,93.5%
same,growth,[8]; 10 µM unless noted,112%
same,growth,[9]; 10 µM unless noted,89.8%
same,growth,[10]; 10 µM unless noted,111%
same,growth,[11]; 10 µM unless noted,111%
same,growth,[12]; 10 µM unless noted,88.5%
same,growth,[13]; 10 µM unless noted,95.2%
same,growth,[14]; 10 µM unless noted,80.8%
same,growth,[19],101%
same,growth,[15],80.6%
same,growth,[20],69.2%
same,growth,[16]; 10 µM unless noted,69.8%
same,growth,[17],84%
same,growth,[18]; 10 µM unless noted,77.1%
COc1ccc(CN2CCc3c(Cl)nc(N)nc3C2=O)c(OC)c1,growth,[1]; 10 µM unless noted,-36.7% [100 µM] (active)
same,growth,[2]; 10 µM unless noted,-4.88% [100 µM] (active)
same,growth,[3]; 10 µM unless noted,4.5% [100 µM] (active)
same,growth,[4]; 10 µM unless noted,33.9% [100 µM]
same,growth,[5]; 10 µM unless noted,4.76% [100 µM] (active)
same,growth,[6]; 10 µM unless noted,12% [100 µM]
same,growth,[7]; 10 µM unless noted,-55.7% [100 µM] (active)
same,growth,[8]; 10 µM unless noted,-24.5% [100 µM] (active)
same,growth,[9]; 10 µM unless noted,-29.7% [100 µM] (active)
same,growth,[10]; 10 µM unless noted,-56.1% [100 µM] (active)
same,growth,[11]; 10 µM unless noted,-30.2% [100 µM] (active)
same,growth,[12]; 10 µM unless noted,5.84% [100 µM] (active)
same,growth,[13]; 10 µM unless noted,17.2% [100 µM]
same,growth,[14]; 10 µM unless noted,27.9% [100 µM]
same,growth,[19],22.2% [100 µM]
same,growth,[15],32.3% [100 µM]
same,growth,[20],23.4% [100 µM]
same,growth,[16]; 10 µM unless noted,35.7% [100 µM]
same,growth,[17],3.61% [100 µM] (active)
same,growth,[18]; 10 µM unless noted,13% [100 µM]
